# From publication doi:10.1101/2025.08.08.669391
# Target: Splicing factor 3B subunit 1 (UniProt O75533)
# Experiment: cross-link between two proteins; cross-linking mass spectrometry
# Chain of UniProt O75533 (O75533 whole entry): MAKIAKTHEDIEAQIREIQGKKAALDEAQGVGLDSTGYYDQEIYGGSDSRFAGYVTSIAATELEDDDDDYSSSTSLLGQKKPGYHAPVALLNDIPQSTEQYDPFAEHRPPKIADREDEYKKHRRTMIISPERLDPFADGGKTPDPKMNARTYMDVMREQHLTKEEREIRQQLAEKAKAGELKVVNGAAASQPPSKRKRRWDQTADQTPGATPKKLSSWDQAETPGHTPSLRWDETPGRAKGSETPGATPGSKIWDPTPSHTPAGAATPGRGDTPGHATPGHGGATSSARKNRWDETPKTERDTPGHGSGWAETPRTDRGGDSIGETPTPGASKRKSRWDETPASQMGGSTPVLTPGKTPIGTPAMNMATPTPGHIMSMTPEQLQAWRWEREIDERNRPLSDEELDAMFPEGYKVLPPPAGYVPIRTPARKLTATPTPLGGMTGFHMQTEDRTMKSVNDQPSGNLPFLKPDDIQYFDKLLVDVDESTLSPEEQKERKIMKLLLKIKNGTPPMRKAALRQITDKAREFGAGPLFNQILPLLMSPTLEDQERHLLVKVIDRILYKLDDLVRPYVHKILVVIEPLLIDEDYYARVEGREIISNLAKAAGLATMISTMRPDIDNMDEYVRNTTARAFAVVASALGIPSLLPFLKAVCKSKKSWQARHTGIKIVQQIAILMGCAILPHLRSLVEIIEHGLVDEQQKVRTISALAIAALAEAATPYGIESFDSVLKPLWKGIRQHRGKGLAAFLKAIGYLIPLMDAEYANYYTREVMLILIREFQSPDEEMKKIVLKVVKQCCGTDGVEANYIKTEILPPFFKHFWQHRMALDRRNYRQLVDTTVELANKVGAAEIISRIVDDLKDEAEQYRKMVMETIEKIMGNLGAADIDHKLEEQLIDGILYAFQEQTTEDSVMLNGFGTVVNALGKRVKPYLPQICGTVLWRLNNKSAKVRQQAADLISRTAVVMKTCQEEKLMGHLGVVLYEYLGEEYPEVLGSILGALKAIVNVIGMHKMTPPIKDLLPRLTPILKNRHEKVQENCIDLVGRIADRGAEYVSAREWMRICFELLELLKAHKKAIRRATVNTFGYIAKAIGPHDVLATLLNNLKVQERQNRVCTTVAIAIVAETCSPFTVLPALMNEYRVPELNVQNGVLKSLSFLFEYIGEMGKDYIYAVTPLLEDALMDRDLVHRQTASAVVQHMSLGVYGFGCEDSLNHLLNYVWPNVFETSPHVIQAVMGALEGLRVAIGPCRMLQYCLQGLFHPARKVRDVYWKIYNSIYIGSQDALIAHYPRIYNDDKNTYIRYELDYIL
substance,measurement,value
"17S U2 SnRNP complex component HTATSF1, O43719",listed as a hit,yes
